In the supplement of paper PMC6555819:

These sequences were tested on RARg:RXRa (NR concentration 270 nM, RXRa partner concentration 90 nM) (assay: PBM binding z-score (relative to random genomic background probes); higher = stronger binding; sequences stand for … in GC…GCGATTGACAGCGTAGAATGAAGG).
How it was run: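 The probes on custom Agilent 4×180K protein-binding microarrays were double-stranded, with 34-nt variable regions bearing direct-repeat seeds, single-nucleotide variants, half-site ablations and random human genomic background sequences. Incubation lasted 1 h with ligand-free nuclear receptor dimers in PBS pH 7.4, 2% milk, 0.02% Triton X-100, 1 mM DTT, 0.2 mg/mL BSA and 0.4 mg/ml salmon testes DNA. Antibodies against each partner (one per run) detected bound dimers, and fluorescence scans were regression-normalized. Binding z-scores take the random background probes as reference.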

Row | Sequence | PBM binding z-score
1 | TCATATAGGTGATACAGGTGAAAGTCGGCATCTA | 0.874
2 | ACTAGTTGGTCAGCTGTGGTCACACACAATTCGG | 0.489
3 | GCTCGGAGGACAGGGTCAGAGCTTTGTCCGTAGA | 2.42
4 | AATACAGGGTCACTAGCCCAGAGTAGGTACGAAT | 4.82
5 | TAGCCTAGGGCATTGGGCCAGTATAGTACGCATC | 0.434
6 | TCTGCTAGGTCAACGATGGTCATCTAATCTGCTA | 4.05
7 | CCTCGGAGGACAACAGGAGGACAGAGCTGCCAGA | 1.11
8 | TAACCTAGGTCATGGGCCAGTATACCACGCGAAC | 5.07
9 | CGTCCATGGTCAGAGAGGTCAGTGAATGCCGAGT | 3.16
10 | CCGAGTAGGTTATGGGGCATTTAGGCAACGGTGA | 0.488
11 | TCTACCAGGCCAGAGGGTCACTCAAGAGGTACGG | 3.03
12 | AGAACGAGGGCAATGAGTTGATAGCACGGGTGGC | 0.952
13 | ACAGACAGGTGATGACGGTAACTCAGGCTATCAT | 0.122
14 | GCTCGGAGGACAAGGTCAGCGCTTTGTCCGTAGA | 3.85
15 | CAAATTAGGTCACAGAGGTCAAAGTCCGTGCGTA | 7.24
16 | ACAGACAGGTGATGAAGGTAACCCAGGCTATCAT | 0.398
17 | TTTTGTAGATCAGCAGGTTAAGAAAGCTGGCCAA | -0.111
18 | CGTCCAAGGTCAGAGTGGTCAGTGAATGCCGAGT | 4.78
19 | CGAACTAGGTCATTGCCAGGACAGTGAATAGTAA | 4.1
20 | ACTAGTTGGTCTGCTGAGGTCACACACAATTCGG | 3.33
21 | ATCGAAAGGTCGACGTGAGTATAGAGAAAGGGAA | 3.93
22 | AATACAGGGTCATCGTAGGCCAAAGTACGCACAG | 5.86
